# High-throughput results from PubChem.
# ATXN viability: viability counter-screen for ATXN expression inhibitors. Potency, µM (doses to about 56.7 µM), most hits filed as cytotoxic. S2 cells (HEK-293 line with an ATXN2-luciferase reporter) viability, CellTiter-Fluor protease fluorescence, 24 h. 0.49% of 400,000 active; further: nearly all actives have a fitted effect of over 40% in size
# KB-3-1 tox: kills parental KB-3-1 adenocarcinoma cells; KB-3-1 viability, CellTiter-Glo ATP luminescence, 72 h; Potency, µM (doses to about 46.1 µM), usual class: cytotoxic; 1.4% of 400,000 active; AID 1347075; further: on the % scale 0 is the no-effect control and ±100 the full control effect; nearly all actives have a fitted effect of over 60% in size
#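 Viability of parental KB-3-1 cells, measured by CellTiter-Glo luminescence, followed a 72 h incubation at 37 °C with pinned compounds in phenol-red-free DMEM containing 10% FBS.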
# ATXN2 expr inh: ATXN2 expression inhibition. HEK-293 ATXN2-luciferase reporter, luminescence, 24 h. Potency, µM (top dose mostly 57 µM), for inactives: top-dose activity change, negative = inhibition, usual class: inhibitors. 0.72% of 360,000 active; further: on the % scale 0 is the no-effect control and ±100 the full control effect; nearly all actives have a fitted effect of over 55% in size
#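 qHTS (up to 57 uM final) was run with 24 h compound exposure of reporter cells at 37 °C. Each well was multiplexed: SteadyGlo luminescence measured ATXN2-luciferase expression after a fluorogenic Gly-Phe-AFC viability readout (25 uM final).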
# HT1080NT lethal: kills 2HG-producing HT-1080-NT fibrosarcoma cells | HT-1080-NT fibrosarcoma viability, CellTiter-Glo ATP luminescence, 48 h | Potency, µM (top dose mostly 46.1 µM), inactives show at the highest dose activity, negative = less viability, actives largely listed as cytotoxic | 1.6% of 360,000 active;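 further: NT is the 2HG producing partner of a matched IDH1 knockdown line; 0% = DMSO-treated cells and -100% = media-only wells without cells; nearly all actives have a fitted effect of over 55% in size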
#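 Luminescent CellTiter-Glo readout after 48 hours of compound exposure at 37 degrees C defined viability of HT-1080-NT cells. Activity was normalized to DMSO wells and cell-free media wells; concentration-response curves were fitted and assigned curve classes.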
# KB-V1 cytotox: kills drug-selected multidrug resistant KB-V1 cells; KB-V1 MDR cells viability, CellTiter-Glo, 72 h; Potency, µM (series often up to 46.1 µM), most hits filed as cytotoxic; 3.4% of 400,000 active; AID 1347076; further: on the % scale 0 is the no-effect control and ±100 the full control effect; nearly all actives have a fitted effect of over 60% in size
#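 Potencies derive from concentration-effect curves fitted to normalized luminescence (CellTiter-Glo) of KB-V1 cells treated for 72 h at 37 degrees C in phenol-red-free DMEM containing 10% FBS.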
# HT1080 IDH1KD tx: HT-1080 IDH1 knockdown cell toxicity (counter line); Potency, µM (highest dose often 46.1 µM), for the others: top-dose activity, negative = toxicity, usual class: cytotoxic; HT-1080 IDH1 knockdown viability, ATP luminescence, 48 h; 2% of 360,000 active;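 further: 0% = DMSO wells and -100% = cell-free medium wells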
#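 Using the IDH1-knockdown HT-1080 line run in the same batch and compound series as the NT line, viability after 48 h at 37 °C was determined by CellTiter-Glo luminescence and expressed as % activity.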
# Active calls of the source: *; i = inactive; ? = inconclusive; . = no result shown; ! = repeats disagree; [ ] = remark or other dose. A selection: hits, their analogues and other compounds. The true share with any hit is near 6.2%. The call rests on the fitted dose curve; in most records, active means well fitted curve in the direction sought with a large enough effect; inconclusive means small, poorly fitted or top-dose-only effect, or another doubt; inactive means no such curve, though single readings can be large; an effect the other way counts as inactive or inconclusive. Potency means the concentration at half of the fitted maximal effect.
SMILES,ATXN viability,KB-3-1 tox,ATXN2 expr inh,HT1080NT lethal,KB-V1 cytotox,HT1080 IDH1KD tx
Nc1nc(SCC(=O)Nc2ccccc2Sc2ccccc2)n[nH]1,i,i,-2.8%,7.6%,14.6µM*,-18.3%
O=C(N/N=C/c1c(O)ccc2ccccc12)c1ccc(Br)o1,.,?,2.82µM*,?,?,5.8µM*
O=[N+]([O-])c1ccc2c(c1)CO[C@@]21O[C@H](CCO)C[C@H](O)[C@H]1O,i,i,-4.6%,-11.5%,i,-5.7%
Cc1cn([C@@H](CCCCNC(=O)OC(C)(C)C)C(=O)NCCCCCCCCCCC(=O)N2CCN(C(=O)OC(C)(C)C)CC2)nn1,15.8µM*,?,?,20.6µM*,i,?
CN(C)c1ccc(/C=C/c2ccnc3c(Cl)cccc23)cc1,.,16.4µM*,.,.,?,.
Cc1ccc(/C=C2\SC(=S)N(CCCC(=O)Nc3ccccc3C(=O)O)C2=O)cc1,i,i,12.6µM*,25.4%,?,10.5%
CC(=O)N1N=C(c2ccccc2)CC1c1cn(Cc2ccccc2)c2ccccc12 (stereo unspecified),i,?,-23.5%,?,14.6µM*,?
COc1ccccc1N1CCN(C(=O)c2c(-c3ccccc3)noc2C)CC1,?,4.61µM*,-35.5%,?,?,14.6µM*
C[C@H](NC(CCc1ccccc1)C(=O)O)C(=O)N1CCC[C@H]1C(=O)O (stereo partly specified),i,.,2.7%,.,.,.
COC(=O)c1ccc(Cn2c(C)c(C(=O)NCc3ccc(C#N)cc3)sc2=O)o1,i,i,-10.1%,-10.9%,23.1µM*,?
CC(=O)OCC(=O)Nc1cc(S(=O)(=O)N2CCCCCC2)ccc1Cl,i,i,.,8.4%,i,3.4%
CC1(C)CC(=O)C=C(c2ccc(-c3cnc4ccccc4c3)cc2)C1=O,7.94µM*,i,?,1.9%,i,7.1%
CCCOc1ccc(/C(O)=C2\C(=O)C(=O)N(c3ccccn3)C2c2ccccc2F)cc1C (stereo unspecified),i,i,19.1%,?,18.4µM*,?
O=C(CN1Cc2ccccc2OC(c2ccsc2)C1)NCc1ccc2c(c1)OCO2 (stereo unspecified),i,.,.,.,.,.
COc1ccc(-c2nc3c(C)cc(Br)cn3c2Cc2cccc(F)c2)cc1OC,?,i,3.7%,?,i,?
COC(=O)c1c(C)sc(-c2c(-c3cccc(Cl)c3)[nH]c3c2c(=O)[nH]c(=O)n3C)c1O,i,i,16.1%,.,i,.
COc1ccc(C)cc1NC(=O)Cn1nc(N2CCN(c3ccccc3OC)CC2)ccc1=O,i,i,-28.8%,.,i,.
Cc1nnsc1C(=O)NC1CCCc2c1cnn2-c1ccc(F)cc1F (stereo unspecified),i,i,-16.4%,7.31µM*,?,-14.7%
Cc1cc(C)n2ncc(-c3cccc(Br)c3)c2n1,i,i,40.4%,-0.8%,i,-27.1%
Cc1c(C(=O)N2CCCC2)c(S(=O)(=O)NCCc2ccccc2)c(C)n1C,i,i,10.2%,7.8%,i,4.4%
O=S(=O)(Nc1cccc(-c2ccc(N3CCOCC3)nn2)c1)c1ccc(F)cc1F,i,i,11.4%,.,i,.
COc1ccc(CNC(=O)c2cnn(-c3nccc(-c4ccco4)n3)c2C)cc1OC,i,.,.,.,.,.
COC(=O)c1cc(C(=O)c2ccc(Cl)cc2)n2c(=O)/c(=C\N(C)C)sc12,i,8.2µM*,0.8%[11.3 µM],-8.3%,?,0.1%
COc1cc([N+](=O)[O-])cc(/C=N/NC(=O)c2cc(C)nc3ccccc23)c1O,i,?,.,?,i,13µM*
Cn1nccc1C(=O)NCC1CCC2(CCN(Cc3ccc(-c4ccc(Cl)cc4)o3)CC2)O1 (stereo unspecified),i,.,.,.,.,.
SMILES,ATXN viability,KB-3-1 tox,ATXN2 expr inh,HT1080NT lethal,KB-V1 cytotox,HT1080 IDH1KD tx
CCCc1nc2ccc(Cl)cn2c1Cc1ccccc1OC,?,?,?,?,i,?
O=C(Nc1ccc(-c2nc3c(ccc4ccccc43)o2)cc1)c1ccco1,i,i,4.0%,10µM*,i,10µM*
COc1cc2[nH]c(=O)n(CCCCCC(=O)N3CCN(c4ccc(Cl)cc4)CC3)c(=O)c2cc1OC,i,i,-13.5%,.,i,.
CC(C)(C)C(=O)Nc1ccc2c(c1)C(=O)C(=O)c1ccccc1-2,.,.,.,0.794µM*,.,0.794µM*
C=CCn1c(=N)n(CC(=O)c2ccc(Br)s2)c2ccccc21,i,14.6µM*,?,-29.7%,i,-23.4%
COc1ccc(OC)c(/C=C/c2c3ccccc3cc[n+]2C)c1,.,?,.,.,i,.
CC(C)(C)C(=O)Cn1ncc(N2CCCC2)c(Br)c1=O,i,i,32.4%,3.4%,i,3.0%
CC1(C(=O)NCc2cccc3ccccc23)CCN1C(=O)Cc1ccc(-c2ccccc2)cc1 (stereo unspecified),?,i,?,18.4µM*,i,?
COc1ccc(NC(=O)C2(C)Cc3c(-c4ccc(NC(C)=O)cc4)ccnc3O2)cn1 (stereo unspecified),i,?,-18.9%,?,i,?
CCN(C(=O)CSc1nc2ccccc2n1Cc1ccc(F)cc1Cl)c1ccccc1,i,i,0.5%,.,?,.
C[C@H]1C(=O)N(c2ccccc2)[C@@H]1c1ccccc1,i,i,7.3%,0.3%,i,4.3%
O=C(/C=C/c1ccccc1)/C=C/c1ccccc1,39.8µM*,?,?,-17.4%,?,?
COc1ccc(C(NC(=O)C2CCN(CCOc3ccc(Cl)cc3)CC2)c2cccs2)cc1 (stereo unspecified),?,i,-23.7%,20.6µM*,i,?
CCCN1CCN(CCCNC(=O)c2cc3c(s2)-c2ccccc2OC3)CC1,i,i,?,23.1µM*,?,?
COc1ccc(S(=O)(=O)Nc2cc3c(cc2N2CCOCC2)n(C)c(=O)n3C)cc1,i,i,10.2%,.,i,.
N#C/C(=C\c1ccc(Cl)cc1)c1nc2ncccc2[nH]1,i,i,18.2%,?,18.4µM*,-10.4%[9.24 µM]
